ELG1 DNA repair – qHTS screen for small molecules that inhibit ELG1-dependent DNA repair in human embryonic kidney (HEK293T) cells expressing luciferase-tagged ELG1; Potency, µM (titrated, usually from 46.1 µM), inactives show at the top dose activity change, negative = inhibition, hits mostly inhibitors; actives 2.3% (n = 330,000); HEK293T ELG1-luciferase reporter, luminescence, 16 h; DNA damage induced by 5-fluorouridine; AID 504467, 2011; note: nearly all actives have a fitted effect of over 55% in size
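Overnight (16 hr) co-exposure of 2,000 cells/well to 5-fluorouridine and compound at 37 °C preceded detection. Luciferase was quantified via ONE-Glo luminescence; loss of signal denotes inhibition.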
RORgamma inh – qHTS for inhibitors of ROR gamma transcriptional activity; Nuclear receptor ROR-gamma (Mus musculus), P51450; Drosophila S2 Gal4-RORgamma UAS-luciferase reporter, 20 h; Potency, µM (series often up to 53.6 µM), for inactives: at the top dose activity change, negative = inhibition, usual class: inhibitors; actives 5.4% (n = 310,000); note: nearly all actives have a fitted effect of over 60% in size
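In this cell-based reporter format, copper sulfate (700 uM final) drives Gal4–ROR gamma fusion expression from a metallothionein promoter in Drosophila Schneider cells; compounds preincubated 1 hr, reporter read after 20 hr at ambient temperature.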
ALOX12 inh – Primary qHTS assay for inhibitors of human arachidonate 12S-lipoxygenase (ALOX12): Round 2 | Polyunsaturated fatty acid lipoxygenase ALOX12 (Homo sapiens), P18054 | purified 12hLO, xylenol orange hydroperoxide absorbance | Potency, µM (titrated, usually from 108 µM), without a hit: at the highest dose activity change, negative = inhibition, hits mostly inhibitors | actives 1.1% (n = 580,000) | AID 1671190, 2021
Target sequence (P18054 whole entry, looked up): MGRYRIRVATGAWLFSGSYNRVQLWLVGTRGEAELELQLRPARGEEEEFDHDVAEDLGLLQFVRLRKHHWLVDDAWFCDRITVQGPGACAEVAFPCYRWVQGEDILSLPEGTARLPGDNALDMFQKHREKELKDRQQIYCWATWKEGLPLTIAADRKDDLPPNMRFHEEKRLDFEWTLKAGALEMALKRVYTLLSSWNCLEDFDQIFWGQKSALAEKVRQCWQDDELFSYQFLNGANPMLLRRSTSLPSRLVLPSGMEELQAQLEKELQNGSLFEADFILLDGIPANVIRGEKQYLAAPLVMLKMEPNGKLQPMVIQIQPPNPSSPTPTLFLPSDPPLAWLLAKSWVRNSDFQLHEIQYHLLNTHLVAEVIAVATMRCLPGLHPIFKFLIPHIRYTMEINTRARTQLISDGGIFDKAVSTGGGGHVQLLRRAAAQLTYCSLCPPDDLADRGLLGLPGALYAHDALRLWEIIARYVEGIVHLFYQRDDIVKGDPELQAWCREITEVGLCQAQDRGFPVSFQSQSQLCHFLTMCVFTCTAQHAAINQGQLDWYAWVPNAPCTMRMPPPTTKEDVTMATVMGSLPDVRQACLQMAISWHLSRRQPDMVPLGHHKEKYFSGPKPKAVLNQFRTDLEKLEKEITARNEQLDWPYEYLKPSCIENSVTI
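Purified human 12hLO at 150 nM in 25 mM Hepes, 0.01% Triton X-100, pH 7.0, preincubated 15 min at room temperature with compound. Reaction started with 40 uM arachidonic acid, 30 min at room temperature. Hydroperoxide measured by Fe-xylenol orange, 573/405 nm absorbance ratio.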
TDP1 cell noCPT – qHTS for Inhibitors of human tyrosyl-DNA phosphodiesterase 1 (TDP1): qHTS in cells in absence of CPT; actives 15% (n = 420,000); Potency, µM (highest dose often 46.2 µM), for the others: at the highest dose activity change, negative = growth inhibition, most hits filed as inhibitors; DT40 Tdp1-/- hTDP1 cells, no CPT, ATP luminescence, 48 h; note: nearly all actives have a fitted effect of over 55% in size
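Seeded 400 DT40-hTDP1 cells/well (vehicle DMSO, no 20 nM CPT); pinned compounds; ≥48 hr at 37 °C; CellTiter-Glo luminescence as viability measure.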
DT40 TDP1 CPT – qHTS for Inhibitors of human tyrosyl-DNA phosphodiesterase 1 (TDP1): qHTS in cells in presence of CPT. actives 12% (n = 420,000). Potency, µM (top dose mostly 46.2 µM), for the others: top-dose activity change, negative = growth inhibition, most hits filed as inhibitors. chicken DT40 Tdp1-/-;hTDP1 cells + 20 nM CPT, ATP luminescence, 48 h; note: nearly all actives have a fitted effect of over 55% in size
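Chicken DT40 Tdp1-/- cells stably complemented with human TDP1 were seeded at 400 cells/well in medium containing 20 nM camptothecin, exposed to pin-transferred compounds, and grown at 37 °C for at least 48 hr. Viability was read as ATP luminescence.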
VP16 counter – VP16 counterscreen qHTS for inhibitors of ROR gamma transcriptional activity; actives 3.5% (n = 310,000); AID 2546, 2010; Potency, µM (series often up to 53.6 µM), for inactives: top-dose activity, negative = inhibition, actives largely listed as inhibitors; Drosophila S2 Gal4-VP16 UAS-luciferase, luminescence, 20 h;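 note: Gal4-VP16 expression switched on by copper sulfate through the metallothionein promoter; nearly all actives have a fitted effect of over 50% in size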
Numbers without * were called inactive; ? = inconclusive; / = no result given; [ ] = dose if it differs, or a comment. Most compounds without a hit are left out; they make up all but 15% or so of the library. Calls come from the whole dose curve; as a rule, active = well fitted curve in the direction sought with a large enough effect; inconclusive = small, poorly fitted or top-dose-only effect, or another doubt; inactive = no such curve, though single readings can be large; an effect the other way counts as inactive or inconclusive. % is set by controls: 0 for no effect and ±100 for the full control effect; potency is the fitted concentration of half-maximal effect.

SMILES	ELG1 DNA repair	RORgamma inh	ALOX12 inh	TDP1 cell noCPT	DT40 TDP1 CPT	VP16 counter
O=C1NC(C(=O)NCCCc2ccccc2)Cn2cccc21 (centres undefined)	/	/	6.3%	/	/	/
CCc1nn(CCCC(=O)NC2CCCCC2C)c(=O)c2cc3occc3n12 (centres undefined)	/	/	-15.3%	25.9µM*	?	/
CCNC(=O)N1CC(C(=O)NC(C)c2ccccc2)CC(c2ccc(F)c(C)c2)C1 (centres undefined)	/	/	14.8%	/	/	/
CC(C)(C)c1ccc(C(=O)Nc2ccc(C(O)[C@H]3COCC(=O)N3Cc3ccccc3)cc2)cc1 (some centres undefined)	/	/	22.9%	/	/	/
ON=C(c1ccccc1)c1ccc2c3c(cccc13)CC2	/	/	0.9%	18.4µM*	?	/
CCc1nc2ccc(C(=O)NCc3ccc4c(c3)OCO4)cn2c1N(C)CCC(C)C	/	/	-11.6%	14.6µM*	?	/
CCN(CC)S(=O)(=O)c1cccc(-c2nnc(SCCOc3ccccc3C)o2)c1	?	-16.6%[0.365 µM]	6.4%	?	?	/
Cc1ccc(N2N=C(c3ccccc3)CCC2=O)cc1	/	/	16.9%	/	/	/
CC(C)(CN1CCN(C(c2ccccc2)c2ccccc2)CC1)NS(=O)(=O)c1ccccc1	-27.7%	-6.6%	-6.2%	16.4µM*	23.1µM*	8.2%
CCOC(CNC(=O)c1ccc(N2CCc3ccccc32)c([N+](=O)[O-])c1)OCC	-5.3%	?	5.8%	18.4µM*	20.6µM*	?
CC1CCN(S(=O)(=O)c2ccc(C(=O)Nc3nnc(-c4ccccn4)o3)cc2)CC1	?	-0.6%	3.1%	?	?	-14.2%
Cc1ccc(C(=O)CSc2nn3c(=O)c(C(C)(C)C)nnc3s2)cc1	5.6%	-24.0%	12.8%	18.4µM*	?	6.9%
Cc1csc(C(=O)NN)c1N(C)C	28.6%	0.562µM*	?	-4.8%	-0.4%	?
COc1ccc(-c2nc(C)ncc2-c2ccccc2)c(O)c1	?	-15.8%	-0.1%	-8.8%	-16.5%	-10.2%
O=C(C[C@H]1C/C=C\C[C@@H](Cc2ccc(F)cc2)C(=O)O[C@H](c2ccccc2)CNC1=O)NCCO	-4.5%	/	-10.4%	?	?	/
CSCCC(NS(=O)(=O)c1ccc2c(c1)OCCO2)C(=O)N(C)Cc1ccccc1F (centres undefined)	16.4µM*	/	3.0%	20.6µM*	?	/
CCn1c(=O)c(C(=O)NCc2ccccc2)c(O)c2ccccc21	-2.3%	?	24.3%	?	-19.8%	15.8µM*
COc1ccc(NC(=O)c2c(NCc3cccs3)sc3c2CCCC3)cc1	/	/	?	20.6µM*	?	/
COCc1cc(C[C@@H]2CC[C@H](O)[C@@H](CN(C(=O)Nc3ccc(OC)cc3)C(=O)Nc3ccc(OC)cc3)O2)no1	/	/	13.5%	/	/	/
CC(O)c1cc2n(n1)CCN(C1CCN(C(=O)c3cnccn3)CC1)C2 (centres undefined)	/	/	31.7%	/	/	/
O=C(/C=C/c1cccs1)OCC(=O)c1ccc2c(c1)-c1ccccc1C2	/	/	-7.1%	/	/	/
Cc1ccc(Sc2ccc(C#N)cc2C)cc1C	/	/	18.3%	/	/	/
Cc1ccc(NC(=S)NC(=O)/C=C/c2ccco2)c(O)c1	-1.7%	8.91µM*	?	?	-11.3%	?
CCOc1ccc2nc(NC3=NC(C)(C)C=C(C)N3)nc(C)c2c1	?	-41.2%	-29.5%	?	?	-15.8%
CCCCOCCCNS(=O)(=O)c1ccccc1	-1.6%	17.2%	-7.7%	-16.2%	-10.2%	-3.2%
SMILES	ELG1 DNA repair	RORgamma inh	ALOX12 inh	TDP1 cell noCPT	DT40 TDP1 CPT	VP16 counter
O=C(CCN1C(=O)/C(=C/c2ccccc2F)SC1=S)Nc1cccnc1	-10.3%	/	0.0%	0.3%	?	/
CN(C)C[C@@H]1CN(Cc2ccncc2)C[C@H]1NC(=O)c1cccc(C#N)c1	/	/	63.4%	/	/	/
CCCN1C(=O)SC(CC(=O)Nc2ccc(C)cc2)C1=O (centres undefined)	13.1%	-5.0%	0.0%	?	18.4µM*	24.1%
O=C(NC1CCCCC1)c1cccc2ncccc12	/	/	-1.2%	/	/	/
CCn1ccc(C(=O)N2CCC(c3nn(C)c4c3COCC4)CC2)n1	/	/	77.3%	/	/	/
CN(C)/C=N/C(=S)Nc1ccc(Cl)cc1	?	6.31µM*	-26.6%	?	-12.5%	-10.0%[10 µM]
CCC(C)n1c(SCC(=O)N2CCOCC2)nc2c1c(=O)n(C)c(=O)n2C (centres undefined)	/	/	-7.1%	/	/	/
CC(C)Cn1c(-c2ccc(S(=O)(=O)N3CCCC3)cc2)csc1=Nc1ccccc1	/	/	?	3.26µM*	5.8µM*	/
Cc1cc(=O)oc2cc(OC(C)C(=O)NCc3cccnc3)ccc12 (centres undefined)	/	/	32.0%	/	/	/
CC(=O)N1CCN(C(=O)c2cc(-c3cccc4ccccc34)nc3ccccc23)CC1	?	21.0%	-23.4%	16.4µM*	14.6µM*	0.3%
CCc1ccc(/C=C2\SC(=S)N(CCCC(=O)N(CCO)c3ccccc3)C2=O)cc1	/	/	-19.6%	16.4µM*	?	/
Cc1ccc(NC(=O)C(=S)NCc2ccco2)cc1	?	1.1%	5.2%	-26.9%	3.7%	11.0%
O=C1NC(=S)N/C1=C/c1cccc([N+](=O)[O-])c1	?	-6.7%	-3.3%	-7.2%	20.7%	9.2%
COc1ccccc1-c1nnc(NC(=O)CCS(=O)(=O)c2ccccc2)o1	-9.5%	10µM*	-28.1%	18.4µM*	23.1µM*	10µM*
COC1=C(Br)C(=O)c2ncccc2C1=O	/	/	25.1µM*	0.581µM*	0.517µM*	/
COc1ccccc1NC(=S)N(Cc1ccco1)Cc1cc2ccc(C)c(C)c2[nH]c1=O	?	1.0%	?	0.581µM*	0.581µM*	?
O=S(=O)(NCc1ccnc(OCc2ccccc2)c1)N1CCCCC1	/	/	6.3%	/	/	/
C(#CCN1CCCCC1)COCCCOCc1ccccc1	/	/	-27.7%	/	/	/
O=C(Nc1cccc(NC(=O)c2ccc(-c3cccc(Br)c3)o2)c1)c1ccco1	9.2µM*	?	10.9%	11.2µM*	16.4µM*	-10.6%
Cc1nn(Cc2ccccc2Cl)c(C)c1NC(=O)c1noc(C(C)C)c1[N+](=O)[O-]	4.9%	26.7%	-1.8%	0.3%	-6.6%	11.0%

Screening data: PubChem BioAssay, National Center for Advancing Translational Sciences (NCATS)
